Assay outcomes (PubChem)
A selection: hits, their analogues and other compounds. The true share with any hit is near 10%.
HP1b binding inh – HTS for Inhibitors of HP1-beta Chromodomain Interactions with Methylated Histone Tails. AID 540317, 2011. AlphaScreen HP1-beta / biotin-H3K9me3 peptide binding. hit rate 0.56% among 390,000. Potency, µM (highest dose often 114 µM), inactives show at the highest dose activity change, negative = inhibition, usual class: inhibitors. Chromobox protein homolog 1 (Homo sapiens), P83916; also: nearly all actives have a fitted effect of over 70% in size
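HP1-beta protein (50 nM final) preincubated 30 min at room temperature with biotinylated H3(1-18)K9me3 peptide (50 nM) in PBS pH 7.4, 0.01% Tween-20, then compound added for 30 min. AlphaScreen streptavidin donor/nickel chelate acceptor beads (10 ug/mL final), 30 min dark, luminescence read.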
GLS inhibitor – qHTS for Inhibitors of Glutaminase (GLS); GLS enzymatic activity, qHTS titration; hit rate 0.21% among 410,000; Potency, µM (doses to about 45.5 µM), inactives show top-dose activity change, negative = inhibition, hits mostly inhibitors; AID 624170, 2012; Glutaminase kidney isoform, mitochondrial (Homo sapiens), O94925; also: % is scaled to controls: 0 for no effect and ±100 for the full control effect
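Compounds were pin-transferred onto hKGA, after which L-glutamine (1 mM solution) and a detection mix of glutamate oxidase, HRP and Amplex Red were added. Initial and 30 min RT fluorescence reads were collected.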
JMJD2A Tudor inh – qHTS Assay for Inhibitors of JMJD2A-Tudor Domain; Lysine-specific demethylase 4A (Homo sapiens), O75164; AlphaScreen JMJD2A-Tudor / H3K4me3 peptide binding; Potency, µM (top dose mostly 114 µM), inactives show at the top dose activity change, negative = inhibition, hits mostly inhibitors; hit rate 4.4% among 390,000; also: % is scaled to controls: 0 for no effect and ±100 for the full control effect; nearly all actives have a fitted effect of over 50% in size
BAZ2B block – qHTS Assay for Inhibitors of BAZ2B. Bromodomain adjacent to zinc finger domain protein 2B (Homo sapiens), Q9UIF8. AlphaScreen BAZ2B-H3K14Ac peptide displacement. Potency, µM (doses to about 114 µM), for the others: at the top dose activity change, negative = inhibition, most hits filed as inhibitors. hit rate 4.4% among 360,000. AID 504333, 2011; also: % is scaled to controls: 0 for no effect and ±100 for the full control effect; nearly all actives have a fitted effect of over 60% in size
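AlphaScreen displacement: compounds (up to 110uM) incubated 30 min at room temperature with a preformed 50 nM BAZ2B/50 nM biotinylated H3K14Ac peptide complex in PBS pH 7.4 with Tween-20. Donor and acceptor beads at 10 ug/mL final added, 20 min light-protected before reading.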
G9a inh – qHTS Assay for Inhibitors of Histone Lysine Methyltransferase G9a; hit rate 8.8% among 350,000; Histone-lysine N-methyltransferase EHMT2 (Homo sapiens), Q96KQ7; G9a H3K9 monomethylation, AlphaScreen, 2 h; AID 504332, 2011; Potency, µM (top dose mostly 102 µM), for inactives: at the highest dose activity, negative = inhibition, hits mostly inhibitors; also: % is scaled to controls: 0 for no effect and ±100 for the full control effect; nearly all actives have a fitted effect of over 75% in size
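AlphaScreen detection with an anti-monomethyl H3K9 antibody quantified product after a 2 h room-temperature reaction containing 500 nM biotinylated H3K9 peptide, 20 µM SAM and 20 nM enzyme, which had been preincubated 15 min with compound.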
* hit, by the source's call; ? = inconclusive; . = no result given; [ ] = dose if it differs, or a comment. Calls follow the shape of the dose curve; as a rule, active = well fitted curve in the direction sought with a large enough effect; inconclusive = small, poorly fitted or top-dose-only effect, or another doubt; inactive = no such curve, though single readings can be large; an effect the other way counts as inactive or inconclusive. Potency is read from the fitted curve at half-maximal effect.

SMILES	HP1b binding inh	GLS inhibitor	JMJD2A Tudor inh	BAZ2B block	G9a inh
CCCCN(C(=O)c1ccc2c(c1)OCO2)c1ccccc1	8.4%	0.0%	-2.0%	3.9%	50.1µM*
COc1ccc(C2=C(C=O)Cc3ccccc3O2)cc1	34.4%	-13.6%	15.6%	.	.
Cn1cnnc1Sc1ccc(C(=O)OCC(=O)Nc2cc(Cl)cc(Cl)c2)cc1[N+](=O)[O-]	-8.9%	1.7%	?	-38.6%	15.8µM*
CCc1nnc(NC(=O)c2cc(Cl)ccn2)s1	50.8%	-18.9%	15.8µM*	20µM*	79.4µM*
COc1ccccc1N1CCN(S(=O)(=O)CCNC(=O)COc2ccc(C(C)C)cc2)CC1	18.6%[57 µM]	-1.9%	-19.8%	-11.5%	-14.1%[59 µM]
COc1ccc(-n2c(=S)[nH]c3[nH]ncc3c2=O)cc1	37.2%	-7.9%	?	?	.
O=C(NNC(=O)C12CC3CC(CC(C3)C1)C2)c1ccccn1	19.1%	5.0%	-5.8%	6.1%	.
O=C(CCCNC(=O)/C(=C/c1ccc(Br)cc1)NC(=O)c1ccccc1)OCc1ccccc1	19.3%	2.2%	3.7%	-0.8%	-5.0%
CC(C)(C)NC(=O)/C=C/c1ccc(C(F)(F)F)cc1	36.1%	9.0%	-4.4%	-0.5%	9.7%
CCc1ccc(NC(=O)CSc2nc3c(sc4ccccc43)c(=O)n2CCN(CC)CC)cc1	22.2%	1.6%	-16.3%	-27.3%	2.1%[59 µM]
COc1ccc(S(=O)(=O)N2CCC(N3CCN(c4ccccc4OC)CC3)CC2)cc1	39.8µM*	0.0%	1.78µM*	39.8µM*	3.16µM*
COc1cc([N+](=O)[O-])ccc1NC(=O)C1C2C=CC(C2)C1C(=O)O (stereo unspecified)	22.5%	3.8%	-8.3%	0.8%	-4.5%[0.501 µM]
COC(=O)Cc1[nH]n(-c2nc3ccccc3s2)c(=O)c1C(C)=Nc1ccc(Cl)cc1	7.4%	10.5%	22.4µM*	25.1µM*	-121.1%[59 µM]
Oc1oc(-c2ccccc2)nc1C=Nc1ccccc1	6.9%	14.0%	89.1µM*	-11.6%	?
CCOC(=O)C(=O)Nc1ccc2c(c1)OCO2	34.5%	0.0%	-15.7%	-24.5%	1.3%[59 µM]
CCO[C@H]1OC(C(N)=O)=C[C@@H](c2ccccc2)[C@@H]1CCCO	28.5%	20.9%	-9.4%	-8.3%	32.2%[12.7 µM]
CCOC(=O)c1c(Nc2ccc(OC)cc2)nnc(-c2ccccc2)c1-c1ccccc1	-11.5%	1.5%	?	?	7.94µM*
Cc1nc([N+](=O)[O-])c(C(=O)OCc2cccc(Br)c2)n1C	33.4%	0.0%	-16.4%	-17.1%	50.1µM*
O=C(N/N=C/c1sc(N2CCCCC2)nc1-c1cccs1)C1CC1	19.9%	12.6%	?	13.0%	25.1µM*
c1cncc(CNCc2ccco2)c1	7.4%	-6.2%	-13.7%	70.8µM*	?
CCOC(=O)C1/C(=N\O)CC(C)(O)C(C(=O)OCC)C1c1ccc(N(C)C)cc1 (stereo unspecified)	15.3%	32.2%	-35.7%	79.4µM*	17.8µM*
Oc1ccc(N2CCN(c3ccnc4cc(Cl)ccc34)CC2)cc1	?	15.7%	56.2µM*	?	8.91µM*
COc1cc(SC)ccc1C(=O)N1CCc2ccccc21	37.8%	-5.2%	-0.7%	-5.0%	.
Cc1ccc(C(=O)/C=C/c2ccc(Br)cc2)o1	19.2%	5.2%	-14.7%	-5.8%	37.1%[0.501 µM]
CCc1nnc(NC(=O)CN2CCN(CC)CC2)s1	30.7%	-8.2%	-10.2%	-3.8%	79.4µM*
O=S(=O)(c1ccc(-c2csc(=Nc3ccccc3)n2CCCN2CCOCC2)cc1)N1CCOCC1	?	17.9%	?	39.8µM*	37.9%[0.501 µM]
COc1ccc(OC)c(-c2nc(CN3CCCCC3c3cccnc3)c(C)o2)c1 (stereo unspecified)	14.6%	0.5%	-17.9%	-22.9%	1.2%
CCOc1ccc(S(=O)(=O)N2CCC(C(=O)NCc3cccnc3)CC2)cc1Cl	22.0%	-2.5%	-6.9%	1.7%	9.2%
N#Cc1c(C(F)(F)F)cc(-c2ccc(Cl)c(Cl)c2)nc1SCCN1CCOCC1	33.3%	-5.5%	-5.7%	-5.8%	56.2µM*
